These results are taken from publication PMC7862700, “An all-to-all approach to the identification of sequence-specific readers for epigenetic DNA modifications on cytosine”.

Common to all, as to assay: DAPPL (digital affinity profiling via proximity ligation, sequencing); 10 mM Tris-HCl pH 7.5, 50 mM NaCl, 1 mM DTT, 4% glycerol, room temperature, 30 min; GST-TFs on glutathione beads, 16-mer random dsDNA library, 0.1% formaldehyde crosslink after washing; high values mean tight binding
For one assay, the target named is T1, FEV (Homo sapiens, UniProt Q99581 1-238).
T1 sequence: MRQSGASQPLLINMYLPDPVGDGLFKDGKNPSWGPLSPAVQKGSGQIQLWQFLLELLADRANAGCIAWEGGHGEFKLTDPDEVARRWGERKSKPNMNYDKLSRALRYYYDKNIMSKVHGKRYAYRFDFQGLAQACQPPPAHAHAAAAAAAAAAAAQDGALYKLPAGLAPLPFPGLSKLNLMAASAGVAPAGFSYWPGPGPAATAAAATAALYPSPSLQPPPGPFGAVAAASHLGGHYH
To be noted: protein: recombinant; tags: N-terminal GST; dsDNA, one strand shown. Put shortly: (§1)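 Beads coated with glutathione captured GST-fused human transcription factors that had been expressed in yeast, and the factors were then given DNA barcodes and pooled with a tag-only sample. The pools were incubated with 200 nmole of a random double-stranded 16-mer DNA library in Tris/NaCl/DTT/glycerol buffer for 30 min at room temperature, washed, crosslinked with 0.1% formaldehyde and proximity-ligated with BsaI/T4 ligase at 37 °C for 1 h. PCR amplification and Illumina NextSeq500 sequencing came last. Binding signal is each hexamer's read frequency for a factor divided by its frequency for the tag-only sample.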

For another assay, the target named is ETV5 (Homo sapiens, UniProt P41161 1-510). The note with it: protein: recombinant; tags: N-terminal GST; dsDNA, one strand shown. The gist of the method:
as §1

A further assay addresses HSF1 (Homo sapiens, UniProt Q00613 1-529). The note with it: protein: recombinant; tags: N-terminal GST; chain copies: 3; dsDNA, one strand shown. Put shortly: as §1
Another assay has as its target T2, SPIC (Homo sapiens, UniProt Q8N5J4 1-248).
T2 sequence: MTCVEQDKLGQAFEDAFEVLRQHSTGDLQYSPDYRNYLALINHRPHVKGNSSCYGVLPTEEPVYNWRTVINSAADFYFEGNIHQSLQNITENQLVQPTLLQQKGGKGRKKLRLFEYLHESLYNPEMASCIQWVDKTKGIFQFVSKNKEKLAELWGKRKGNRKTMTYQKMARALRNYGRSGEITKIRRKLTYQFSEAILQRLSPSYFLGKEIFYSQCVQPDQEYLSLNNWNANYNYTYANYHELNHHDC
The note with it: protein: recombinant; tags: N-terminal GST; dsDNA, one strand shown. Put shortly:
as §1

A further assay has as its target ELF4 (Homo sapiens, UniProt Q99607 1-663). The note with it: protein: recombinant; tags: N-terminal GST; dsDNA, one strand shown. Put shortly:
as §1

In the next assay the target is T3, ELK4 (Homo sapiens, UniProt P28324-2 1-405).
T3 sequence: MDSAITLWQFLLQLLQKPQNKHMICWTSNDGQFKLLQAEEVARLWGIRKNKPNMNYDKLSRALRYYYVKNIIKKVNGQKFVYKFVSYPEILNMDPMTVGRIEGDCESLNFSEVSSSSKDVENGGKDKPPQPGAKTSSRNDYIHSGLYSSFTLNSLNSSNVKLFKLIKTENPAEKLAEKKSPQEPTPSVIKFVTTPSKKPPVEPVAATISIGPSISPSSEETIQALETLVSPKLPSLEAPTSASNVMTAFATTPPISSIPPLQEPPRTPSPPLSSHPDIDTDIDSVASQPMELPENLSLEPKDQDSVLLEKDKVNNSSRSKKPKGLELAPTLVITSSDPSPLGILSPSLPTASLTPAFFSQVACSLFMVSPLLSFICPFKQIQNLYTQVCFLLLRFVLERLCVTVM
The note with it: protein: recombinant; tags: N-terminal GST; dsDNA, one strand shown. Put shortly: as §1

For another assay, the target named is T4, ETV2 (Homo sapiens, UniProt O00321 1-342).
T4 sequence: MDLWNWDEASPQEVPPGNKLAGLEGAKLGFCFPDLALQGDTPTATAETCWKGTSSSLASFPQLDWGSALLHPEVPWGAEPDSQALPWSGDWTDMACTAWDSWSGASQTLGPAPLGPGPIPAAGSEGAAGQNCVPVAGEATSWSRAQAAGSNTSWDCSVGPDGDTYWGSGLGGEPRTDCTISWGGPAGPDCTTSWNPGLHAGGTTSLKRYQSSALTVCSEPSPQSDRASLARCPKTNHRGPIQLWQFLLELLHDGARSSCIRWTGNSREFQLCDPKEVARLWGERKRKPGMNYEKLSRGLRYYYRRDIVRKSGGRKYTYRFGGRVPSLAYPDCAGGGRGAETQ
The note with it: protein: recombinant; tags: N-terminal GST; dsDNA, one strand shown. The gist of the method: as §1

The target in the next assay is T5, ELF3 (Homo sapiens, UniProt P78545 1-371).
T5 sequence: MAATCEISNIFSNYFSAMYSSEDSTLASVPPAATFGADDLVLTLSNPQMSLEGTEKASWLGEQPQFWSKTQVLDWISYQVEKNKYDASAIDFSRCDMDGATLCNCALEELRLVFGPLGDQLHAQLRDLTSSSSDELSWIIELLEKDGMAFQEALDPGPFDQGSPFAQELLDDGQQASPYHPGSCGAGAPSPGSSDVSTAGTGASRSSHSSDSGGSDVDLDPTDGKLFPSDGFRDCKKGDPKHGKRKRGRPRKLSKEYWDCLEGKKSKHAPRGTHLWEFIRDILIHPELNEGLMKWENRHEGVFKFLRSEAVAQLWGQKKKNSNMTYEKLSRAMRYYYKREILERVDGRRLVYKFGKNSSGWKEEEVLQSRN
The note with it: protein: recombinant; tags: N-terminal GST; dsDNA, one strand shown. Put shortly:
as §1

Another assay deals with CRX (Homo sapiens, UniProt O43186 1-299). To be noted: protein: recombinant; tags: N-terminal GST; dsDNA, one strand shown. Put shortly:
as §1

The target in a further assay is ETV1 (Homo sapiens, UniProt P50549 1-477). To be noted: protein: recombinant; tags: N-terminal GST; dsDNA, one strand shown. Put shortly: as §1
A further assay concerns the target T6, ERF (Homo sapiens, UniProt P50548 1-548).
T6 sequence: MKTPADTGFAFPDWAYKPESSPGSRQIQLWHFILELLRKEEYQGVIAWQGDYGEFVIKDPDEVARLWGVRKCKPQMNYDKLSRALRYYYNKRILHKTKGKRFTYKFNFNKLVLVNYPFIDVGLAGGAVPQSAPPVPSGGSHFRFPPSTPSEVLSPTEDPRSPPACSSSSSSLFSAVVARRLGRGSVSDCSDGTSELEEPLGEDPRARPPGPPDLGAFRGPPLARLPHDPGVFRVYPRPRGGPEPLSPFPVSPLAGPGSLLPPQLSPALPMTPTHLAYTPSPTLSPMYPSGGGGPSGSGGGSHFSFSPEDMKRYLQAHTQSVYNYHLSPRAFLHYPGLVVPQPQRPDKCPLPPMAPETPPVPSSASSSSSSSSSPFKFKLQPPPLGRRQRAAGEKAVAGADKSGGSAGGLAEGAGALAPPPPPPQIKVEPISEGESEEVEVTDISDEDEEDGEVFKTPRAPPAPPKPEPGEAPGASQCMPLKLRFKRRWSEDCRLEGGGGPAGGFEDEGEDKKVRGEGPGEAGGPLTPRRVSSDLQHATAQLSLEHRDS
The note with it: protein: recombinant; tags: N-terminal GST; dsDNA, one strand shown. Put shortly:
as §1

The next assay has as its target T7, ETV3L (Homo sapiens, UniProt Q6ZN32 1-361).
T7 sequence: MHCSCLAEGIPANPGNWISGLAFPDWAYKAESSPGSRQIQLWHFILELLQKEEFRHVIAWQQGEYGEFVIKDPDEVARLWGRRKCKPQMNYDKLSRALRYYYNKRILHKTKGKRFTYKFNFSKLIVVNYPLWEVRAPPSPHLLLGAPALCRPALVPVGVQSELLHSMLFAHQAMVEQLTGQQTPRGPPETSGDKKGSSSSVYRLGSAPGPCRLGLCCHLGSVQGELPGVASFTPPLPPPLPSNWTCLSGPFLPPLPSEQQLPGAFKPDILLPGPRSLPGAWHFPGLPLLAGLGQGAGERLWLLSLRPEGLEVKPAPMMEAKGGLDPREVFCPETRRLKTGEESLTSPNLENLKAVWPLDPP
To be noted: protein: recombinant; tags: N-terminal GST; dsDNA, one strand shown. The gist of the method: as §1

The next assay has as its target T8, ETS2 (Homo sapiens, UniProt P15036 1-469).
T8 sequence: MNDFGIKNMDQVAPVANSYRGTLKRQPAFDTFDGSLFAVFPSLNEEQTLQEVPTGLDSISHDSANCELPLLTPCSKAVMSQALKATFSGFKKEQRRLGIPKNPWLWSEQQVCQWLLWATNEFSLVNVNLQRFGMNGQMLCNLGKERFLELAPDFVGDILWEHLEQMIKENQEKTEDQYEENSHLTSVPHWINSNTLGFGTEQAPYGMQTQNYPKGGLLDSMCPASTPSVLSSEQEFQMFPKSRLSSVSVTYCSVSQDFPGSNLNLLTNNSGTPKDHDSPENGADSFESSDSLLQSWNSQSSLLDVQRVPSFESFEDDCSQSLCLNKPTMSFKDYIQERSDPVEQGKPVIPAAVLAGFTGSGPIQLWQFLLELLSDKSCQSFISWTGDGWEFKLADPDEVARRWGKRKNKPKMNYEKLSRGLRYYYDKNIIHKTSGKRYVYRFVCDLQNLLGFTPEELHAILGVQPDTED
The note with it: protein: recombinant; tags: N-terminal GST; dsDNA, one strand shown. Put shortly: as §1

A further assay addresses T9, SPDEF (Homo sapiens, UniProt O95238 1-335).
T9 sequence: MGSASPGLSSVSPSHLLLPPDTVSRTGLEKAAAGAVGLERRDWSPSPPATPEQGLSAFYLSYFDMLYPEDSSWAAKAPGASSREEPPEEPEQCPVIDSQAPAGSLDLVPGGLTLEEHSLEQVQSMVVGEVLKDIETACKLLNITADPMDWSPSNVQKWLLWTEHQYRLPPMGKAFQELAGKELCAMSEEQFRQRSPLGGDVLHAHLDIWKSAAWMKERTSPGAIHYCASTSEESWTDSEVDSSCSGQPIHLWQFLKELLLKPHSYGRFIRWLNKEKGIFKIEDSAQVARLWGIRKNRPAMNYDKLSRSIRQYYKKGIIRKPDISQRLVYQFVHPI
The note with it: protein: recombinant; tags: N-terminal GST; dsDNA, one strand shown. Put shortly: as §1

In the next assay the target is T10, ETV7 (Homo sapiens, UniProt Q9Y603 1-341).
T10 sequence: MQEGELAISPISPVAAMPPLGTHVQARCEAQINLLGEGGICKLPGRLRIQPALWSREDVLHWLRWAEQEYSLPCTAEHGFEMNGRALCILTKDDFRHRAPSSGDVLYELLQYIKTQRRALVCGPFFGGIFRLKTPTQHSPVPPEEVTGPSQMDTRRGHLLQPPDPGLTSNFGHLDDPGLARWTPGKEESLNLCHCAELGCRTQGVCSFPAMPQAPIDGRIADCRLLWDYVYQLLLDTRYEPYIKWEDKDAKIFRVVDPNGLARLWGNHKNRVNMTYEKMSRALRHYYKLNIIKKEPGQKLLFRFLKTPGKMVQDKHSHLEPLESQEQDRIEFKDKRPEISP
To be noted: protein: recombinant; tags: N-terminal GST; dsDNA, one strand shown. The gist of the method:
as §1

The target in a further assay is T11, ELF5 (Homo sapiens, UniProt Q9UKW6-2 1-255).
T11 sequence: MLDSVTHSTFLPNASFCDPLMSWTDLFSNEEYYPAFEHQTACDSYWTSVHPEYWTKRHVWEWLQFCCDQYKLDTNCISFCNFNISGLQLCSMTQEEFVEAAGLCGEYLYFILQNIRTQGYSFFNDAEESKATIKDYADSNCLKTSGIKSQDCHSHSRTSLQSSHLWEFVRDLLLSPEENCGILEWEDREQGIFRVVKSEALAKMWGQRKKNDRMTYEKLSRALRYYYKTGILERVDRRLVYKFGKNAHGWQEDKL
The note with it: protein: recombinant; tags: N-terminal GST; dsDNA, one strand shown. Put shortly:
as §1

For the next assay, the target named is T12, ETV3 (Homo sapiens, UniProt P41162-2 1-143).
T12 sequence: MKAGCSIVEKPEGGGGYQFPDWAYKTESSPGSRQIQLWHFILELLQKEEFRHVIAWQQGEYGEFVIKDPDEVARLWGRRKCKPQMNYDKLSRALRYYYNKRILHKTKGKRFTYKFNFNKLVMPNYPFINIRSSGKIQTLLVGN
The note with it: protein: recombinant; tags: N-terminal GST; dsDNA, one strand shown. The gist of the method: as §1

For another assay, the target named is ETV6 (Homo sapiens, UniProt P41212 1-452). To be noted: protein: recombinant; tags: N-terminal GST; dsDNA, one strand shown. Put shortly:
as §1

CRX, sequence (O43186 whole entry): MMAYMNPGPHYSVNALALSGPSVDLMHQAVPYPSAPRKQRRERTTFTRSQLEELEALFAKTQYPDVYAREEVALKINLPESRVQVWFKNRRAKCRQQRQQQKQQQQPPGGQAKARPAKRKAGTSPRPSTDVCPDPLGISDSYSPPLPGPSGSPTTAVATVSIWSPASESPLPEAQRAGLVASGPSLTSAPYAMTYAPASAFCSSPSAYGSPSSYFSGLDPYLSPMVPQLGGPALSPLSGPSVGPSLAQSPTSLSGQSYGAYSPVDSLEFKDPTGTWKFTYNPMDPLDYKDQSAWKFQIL
ETV6, sequence (P41212 whole entry): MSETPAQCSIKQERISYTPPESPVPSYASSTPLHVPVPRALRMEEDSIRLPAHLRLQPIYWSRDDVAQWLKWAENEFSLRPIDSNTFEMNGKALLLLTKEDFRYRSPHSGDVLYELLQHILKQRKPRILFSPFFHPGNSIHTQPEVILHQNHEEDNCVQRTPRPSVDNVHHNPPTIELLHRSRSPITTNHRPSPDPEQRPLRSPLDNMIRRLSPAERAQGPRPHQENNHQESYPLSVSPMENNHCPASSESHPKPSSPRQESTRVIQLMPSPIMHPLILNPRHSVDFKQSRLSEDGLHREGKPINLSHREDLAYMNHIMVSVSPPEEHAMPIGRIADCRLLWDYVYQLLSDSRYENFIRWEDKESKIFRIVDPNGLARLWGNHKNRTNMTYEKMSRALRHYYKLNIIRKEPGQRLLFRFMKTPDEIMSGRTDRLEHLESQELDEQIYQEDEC
ETV1, sequence (P50549 whole entry): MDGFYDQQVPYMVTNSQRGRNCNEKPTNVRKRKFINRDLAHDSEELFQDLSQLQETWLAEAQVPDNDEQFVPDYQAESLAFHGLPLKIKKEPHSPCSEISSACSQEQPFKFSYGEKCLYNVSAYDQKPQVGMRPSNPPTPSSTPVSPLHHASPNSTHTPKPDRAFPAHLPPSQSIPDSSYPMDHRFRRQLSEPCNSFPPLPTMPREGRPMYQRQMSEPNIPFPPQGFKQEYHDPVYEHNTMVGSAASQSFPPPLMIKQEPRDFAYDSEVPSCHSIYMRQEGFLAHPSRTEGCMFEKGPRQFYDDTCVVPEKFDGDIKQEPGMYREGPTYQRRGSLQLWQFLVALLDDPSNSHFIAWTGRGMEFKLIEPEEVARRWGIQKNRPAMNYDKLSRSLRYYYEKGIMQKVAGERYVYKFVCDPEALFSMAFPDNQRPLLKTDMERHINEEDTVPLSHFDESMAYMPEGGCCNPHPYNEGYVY
HSF1, sequence (Q00613 whole entry): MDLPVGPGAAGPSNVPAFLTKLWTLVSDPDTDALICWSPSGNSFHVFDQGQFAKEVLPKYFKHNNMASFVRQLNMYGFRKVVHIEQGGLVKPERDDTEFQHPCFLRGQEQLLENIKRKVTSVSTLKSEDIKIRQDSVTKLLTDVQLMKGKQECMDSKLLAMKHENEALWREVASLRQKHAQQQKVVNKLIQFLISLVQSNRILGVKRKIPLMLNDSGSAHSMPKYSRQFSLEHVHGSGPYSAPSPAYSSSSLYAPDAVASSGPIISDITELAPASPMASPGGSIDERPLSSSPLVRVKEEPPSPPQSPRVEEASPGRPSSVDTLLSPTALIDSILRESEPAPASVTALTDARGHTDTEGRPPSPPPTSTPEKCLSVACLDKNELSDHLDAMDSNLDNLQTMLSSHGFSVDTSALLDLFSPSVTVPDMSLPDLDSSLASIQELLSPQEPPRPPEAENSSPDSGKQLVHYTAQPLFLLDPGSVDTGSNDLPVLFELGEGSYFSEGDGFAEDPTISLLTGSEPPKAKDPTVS
ETV5, sequence (P41161 whole entry): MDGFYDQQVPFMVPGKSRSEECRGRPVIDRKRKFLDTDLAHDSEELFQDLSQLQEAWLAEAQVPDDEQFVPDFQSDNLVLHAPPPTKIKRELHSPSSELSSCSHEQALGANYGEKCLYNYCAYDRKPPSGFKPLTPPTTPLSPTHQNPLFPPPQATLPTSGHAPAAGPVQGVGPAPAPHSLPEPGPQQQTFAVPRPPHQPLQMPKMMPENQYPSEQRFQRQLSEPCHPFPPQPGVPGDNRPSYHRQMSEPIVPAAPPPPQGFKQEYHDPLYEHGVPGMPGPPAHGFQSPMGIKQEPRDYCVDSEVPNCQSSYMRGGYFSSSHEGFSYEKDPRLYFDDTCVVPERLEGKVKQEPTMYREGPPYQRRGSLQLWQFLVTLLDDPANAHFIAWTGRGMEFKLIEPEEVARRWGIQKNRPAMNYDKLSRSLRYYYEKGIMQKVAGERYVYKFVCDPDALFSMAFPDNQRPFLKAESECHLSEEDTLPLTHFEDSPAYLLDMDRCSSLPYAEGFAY
ELF4, sequence (Q99607 whole entry): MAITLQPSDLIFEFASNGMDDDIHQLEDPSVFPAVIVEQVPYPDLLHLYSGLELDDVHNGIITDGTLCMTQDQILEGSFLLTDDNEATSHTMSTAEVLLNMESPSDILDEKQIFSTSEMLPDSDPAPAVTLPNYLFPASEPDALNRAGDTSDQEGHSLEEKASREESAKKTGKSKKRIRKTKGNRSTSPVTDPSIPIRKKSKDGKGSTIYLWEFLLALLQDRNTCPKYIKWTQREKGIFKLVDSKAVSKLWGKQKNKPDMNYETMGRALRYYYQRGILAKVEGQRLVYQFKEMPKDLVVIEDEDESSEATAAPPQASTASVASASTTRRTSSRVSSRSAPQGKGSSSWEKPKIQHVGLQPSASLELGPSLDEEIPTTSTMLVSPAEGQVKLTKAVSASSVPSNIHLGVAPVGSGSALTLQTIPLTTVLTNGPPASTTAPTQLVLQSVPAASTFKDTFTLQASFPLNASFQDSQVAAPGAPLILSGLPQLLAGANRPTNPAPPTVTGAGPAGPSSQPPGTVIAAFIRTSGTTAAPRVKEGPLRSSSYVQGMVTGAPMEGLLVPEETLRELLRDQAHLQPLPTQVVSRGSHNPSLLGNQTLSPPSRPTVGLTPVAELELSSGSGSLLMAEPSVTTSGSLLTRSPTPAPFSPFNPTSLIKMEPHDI

For TTCTGA, the binding signal was 1.22 fold enrichment (6-mer frequency, TF over GST control) in the assay with FEV; 1.23 fold enrichment (6-mer frequency, TF over GST control) with ETV5; 1.48 fold enrichment (6-mer frequency, TF over GST control) with HSF1; 1.03 fold enrichment (6-mer frequency, TF over GST control) with SPIC; 1.45 fold enrichment (6-mer frequency, TF over GST control) in the assay with ELF4; 1.4 fold enrichment (6-mer frequency, TF over GST control) in the assay with ELK4. Besides, the binding signal with ETV2 was 1.23 fold enrichment (6-mer frequency, TF over GST control); in the assay with ELF3 it was 1.13 fold enrichment (6-mer frequency, TF over GST control); with CRX, 1.41 fold enrichment (6-mer frequency, TF over GST control); in the assay with ETV1, 1.27 fold enrichment (6-mer frequency, TF over GST control); with ERF, 1.16 fold enrichment (6-mer frequency, TF over GST control); with ETV3L it was 1.35 fold enrichment (6-mer frequency, TF over GST control). The binding signal in the assay with ETS2 was 1.43 fold enrichment (6-mer frequency, TF over GST control); with SPDEF it was 1.38 fold enrichment (6-mer frequency, TF over GST control); with ETV7, 1.19 fold enrichment (6-mer frequency, TF over GST control); in the assay with ELF5 it was 1.26 fold enrichment (6-mer frequency, TF over GST control); in the assay with ETV3, 1.37 fold enrichment (6-mer frequency, TF over GST control); with ETV6, 1.3 fold enrichment (6-mer frequency, TF over GST control).
